± gives the standard deviation of the averaged measurements. About 5,400 targets were measured; listed, in parts, are those with the largest changes and a random draw of the rest.
Compound: Nc1nc2c(ncn2[C@@H]2O[C@H](COP(=O)(O)OP(=O)(O)OP(=O)(O)O)[C@@H](O)[C@H]2O)c(=O)[nH]1 [guanosine triphosphate]
Assay: NP40-soluble protein abundance relative to vehicle (solubility fold change) (ratio); higher = more soluble protein in presence of GTP
Protocol: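 Solubility proteome profiling in Jurkat crude lysate. Lysate was treated with Mg-GTP (0.1-10 mM) for 10 min at room temperature and 3 min at 37 °C, then solubilised with 0.8% NP40 and benzonase, followed by ultracentrifugation. Proteins were quantified by TMT10 LC-MS/MS; the value is the NP40-soluble abundance relative to the NP40-processed vehicle, from 3 independent experiments.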

Sequence of UniProt Q9HA47 (Q9HA47 whole entry): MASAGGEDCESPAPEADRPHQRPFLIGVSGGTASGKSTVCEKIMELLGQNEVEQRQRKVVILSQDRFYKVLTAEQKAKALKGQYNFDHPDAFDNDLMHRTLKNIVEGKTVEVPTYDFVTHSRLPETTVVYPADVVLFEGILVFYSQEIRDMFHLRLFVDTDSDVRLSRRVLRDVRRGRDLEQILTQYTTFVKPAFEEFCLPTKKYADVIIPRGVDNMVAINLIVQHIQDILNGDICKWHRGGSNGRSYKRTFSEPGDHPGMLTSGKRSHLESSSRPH
Sequence of UniProt Q96LT9 (Q96LT9 whole entry): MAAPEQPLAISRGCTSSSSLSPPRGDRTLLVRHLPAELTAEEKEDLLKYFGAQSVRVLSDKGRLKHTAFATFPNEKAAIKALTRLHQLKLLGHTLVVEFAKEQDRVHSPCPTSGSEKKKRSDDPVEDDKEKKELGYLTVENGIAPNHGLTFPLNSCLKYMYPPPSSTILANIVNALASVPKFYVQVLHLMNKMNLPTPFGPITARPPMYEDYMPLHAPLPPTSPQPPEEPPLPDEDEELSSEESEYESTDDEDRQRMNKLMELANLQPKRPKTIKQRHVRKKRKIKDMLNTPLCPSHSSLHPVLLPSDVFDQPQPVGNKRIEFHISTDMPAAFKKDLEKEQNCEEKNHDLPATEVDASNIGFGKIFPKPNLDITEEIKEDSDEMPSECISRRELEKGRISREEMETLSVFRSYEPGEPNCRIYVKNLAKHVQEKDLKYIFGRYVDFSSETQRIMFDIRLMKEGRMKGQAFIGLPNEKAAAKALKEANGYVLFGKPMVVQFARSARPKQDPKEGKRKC
Sequence of UniProt Q9NRX1 (Q9NRX1 whole entry): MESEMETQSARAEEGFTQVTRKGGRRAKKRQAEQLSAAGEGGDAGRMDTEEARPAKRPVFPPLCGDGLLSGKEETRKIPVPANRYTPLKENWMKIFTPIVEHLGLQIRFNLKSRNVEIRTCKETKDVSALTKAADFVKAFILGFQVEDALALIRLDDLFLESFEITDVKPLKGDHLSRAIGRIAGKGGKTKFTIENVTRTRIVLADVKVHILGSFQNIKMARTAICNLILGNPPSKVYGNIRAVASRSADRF
Sequence of UniProt Q9NQS7 (Q9NQS7 whole entry): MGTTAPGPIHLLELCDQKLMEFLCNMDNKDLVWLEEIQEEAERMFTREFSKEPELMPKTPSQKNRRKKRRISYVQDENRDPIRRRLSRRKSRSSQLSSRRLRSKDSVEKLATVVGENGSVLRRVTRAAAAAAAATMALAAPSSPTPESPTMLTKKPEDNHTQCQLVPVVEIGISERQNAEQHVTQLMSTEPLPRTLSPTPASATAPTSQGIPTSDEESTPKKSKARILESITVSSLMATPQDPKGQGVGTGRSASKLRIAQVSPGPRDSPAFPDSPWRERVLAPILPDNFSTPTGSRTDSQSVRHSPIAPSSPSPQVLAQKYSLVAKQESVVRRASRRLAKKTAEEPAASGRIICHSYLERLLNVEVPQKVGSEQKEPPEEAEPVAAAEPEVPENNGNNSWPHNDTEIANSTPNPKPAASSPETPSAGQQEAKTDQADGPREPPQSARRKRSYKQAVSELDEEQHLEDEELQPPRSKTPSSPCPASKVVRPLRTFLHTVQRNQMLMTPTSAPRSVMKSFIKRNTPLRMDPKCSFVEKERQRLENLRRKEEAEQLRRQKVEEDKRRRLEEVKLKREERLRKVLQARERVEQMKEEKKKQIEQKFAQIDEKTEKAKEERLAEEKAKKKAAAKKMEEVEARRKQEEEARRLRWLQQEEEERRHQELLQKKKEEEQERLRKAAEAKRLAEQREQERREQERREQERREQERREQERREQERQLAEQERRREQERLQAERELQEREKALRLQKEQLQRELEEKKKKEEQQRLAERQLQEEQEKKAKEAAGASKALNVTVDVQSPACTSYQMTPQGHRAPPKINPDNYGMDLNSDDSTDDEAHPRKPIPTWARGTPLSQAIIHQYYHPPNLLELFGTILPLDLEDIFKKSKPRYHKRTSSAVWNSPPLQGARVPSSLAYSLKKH
Sequence of UniProt Q9UKV8 (Q9UKV8 whole entry): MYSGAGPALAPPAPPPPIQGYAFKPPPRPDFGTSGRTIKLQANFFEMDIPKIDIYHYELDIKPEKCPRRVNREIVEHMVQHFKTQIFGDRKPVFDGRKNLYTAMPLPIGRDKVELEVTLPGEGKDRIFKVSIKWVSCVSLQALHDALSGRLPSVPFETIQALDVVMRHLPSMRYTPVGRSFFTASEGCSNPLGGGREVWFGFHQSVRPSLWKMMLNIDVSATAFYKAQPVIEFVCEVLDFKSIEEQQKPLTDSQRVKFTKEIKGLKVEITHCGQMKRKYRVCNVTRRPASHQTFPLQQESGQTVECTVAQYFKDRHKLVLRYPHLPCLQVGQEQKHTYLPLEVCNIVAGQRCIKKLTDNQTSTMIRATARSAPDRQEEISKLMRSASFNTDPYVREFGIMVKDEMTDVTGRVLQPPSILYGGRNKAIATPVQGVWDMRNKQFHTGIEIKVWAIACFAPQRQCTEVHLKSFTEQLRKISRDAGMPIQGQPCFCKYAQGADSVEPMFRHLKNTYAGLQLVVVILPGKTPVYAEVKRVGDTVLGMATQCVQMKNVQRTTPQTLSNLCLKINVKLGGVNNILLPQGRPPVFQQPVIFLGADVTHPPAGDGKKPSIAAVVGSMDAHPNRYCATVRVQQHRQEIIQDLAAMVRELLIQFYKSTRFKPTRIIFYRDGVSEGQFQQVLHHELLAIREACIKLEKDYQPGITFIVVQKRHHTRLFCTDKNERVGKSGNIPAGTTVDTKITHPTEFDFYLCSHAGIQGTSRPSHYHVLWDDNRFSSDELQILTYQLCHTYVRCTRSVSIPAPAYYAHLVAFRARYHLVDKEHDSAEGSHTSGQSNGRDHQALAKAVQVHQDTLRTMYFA

Target	NP40-soluble protein abundance (concentration: 0.1mM)	NP40-soluble protein abundance (concentration: 0.5mM)	NP40-soluble protein abundance (concentration: 1mM)	NP40-soluble protein abundance (concentration: 2mM)	NP40-soluble protein abundance (concentration: 4mM)	NP40-soluble protein abundance (concentration: 6mM)	NP40-soluble protein abundance (concentration: 8mM)	NP40-soluble protein abundance (concentration: 10mM)
UniProt Q96LT9|Q96LT9-2	1.26 ± 0.038	1.16 ± 0.16	1.42 ± 0.12	1.49 ± 0.3	1.61 ± 0.28	1.6 ± 0.35	1.72 ± 0.51	1.8 ± 0.54
PNO1 (UniProt Q9NRX1)	1.04 ± 0.082	1.09 ± 0.17	1.14 ± 0.19	1.15 ± 0.28	1.09 ± 0.27	1.09 ± 0.3	1.15 ± 0.28	1.15 ± 0.32
UniProt Q9HA47|Q9HA47-3|Q9HA47-4	1.01 ± 0.02	0.946 ± 0.037	1.05 ± 0.1	0.966 ± 0.056	0.98 ± 0.1	0.987 ± 0.034	0.983 ± 0.12	0.958 ± 0.024
UniProt Q9UKV8	1.08 ± 0.065	1.14 ± 0.053	1.06 ± 0.045	1.11 ± 0.053	1.1 ± 0.026	1.07 ± 0.078	1.07 ± 0.057	1.05 ± 0.061
UniProt Q9NQS7|Q9NQS7-2	1.16 ± 0.11	1.2 ± 0.24	1.31 ± 0.089	1.28 ± 0.14	1.49 ± 0.21	1.6 ± 0.17	1.72 ± 0.11	1.97 ± 0.29

Reference: the supplement of paper PMC6411743
